Pf growth 96h: P. falciparum growth inhibition at 96 hour, primary screen for plastid delayed-death inhibitors. P. falciparum luciferase reporter growth, 96 h. Potency, µM (highest dose often 28.7 µM), most hits filed as inhibitors. hit rate 6.9% among 320,000. AID 504834; active = well fitted inhibition curve with a large enough effect; inconclusive = small, poorly fitted or top-dose-only effect, or another doubt; inactive = no such curve, though single readings can be large or run the other way
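Readout is luminescence from an integrated firefly luciferase in P. falciparum. Red cells, 2% hematocrit and 0.05% parasitemia final, were cultured with compound through two parasite generations (96 hours) at 37 C, 5% CO2.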
Pf growth 48h: P. falciparum growth inhibition at 48 hours (one generation) | hit rate 5.9% among 310,000 | P. falciparum luciferase growth in erythrocytes, 48 h | Potency, µM (top dose mostly 28.7 µM), most hits filed as inhibitors; active = well fitted inhibition curve with a large enough effect; inconclusive = small, poorly fitted or top-dose-only effect, or another doubt; inactive = no such curve, though single readings can be large or run the other way
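Erythrocytes infected with P. falciparum carrying an integrated firefly luciferase reporter (2% hematocrit, 0.1% parasitemia final) were exposed to compounds in RPMI 1640 with 0.5% Albumax at 37 C, 5% CO2. Growth inhibition was scored as reduced luminescence.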
NS1 function inh: influenza NS1 inhibition | AID 2326 | Potency, µM (highest dose often 46.1 µM) | hit rate 0.4% among 270,000; note: actives are rising curves; nearly all actives have a fitted effect of over 50% in size
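OD600 was taken as the measure of yeast growth restored by compound in an NS1-expressing S. cerevisiae strain. Cells had been washed out of glucose medium and diluted 1:100 into galactose -URA medium, pH 6.0.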
SARS PLP yeast: SARS-CoV PLP inhibition in yeast; S. cerevisiae expressing SARS-CoV PLpro, growth rescue; Potency, µM (series often up to 32.9 µM), usual class: activators; hit rate 0.19% among 330,000; note: nearly all actives have a fitted effect of over 55% in size
Numbers stand for hits; - = inactive; ? = inconclusive; . = not tested or not shown; [ ] = dose if it differs, or a comment. The list is not random: actives were taken first. Their share in the collection is about 10%. Unless noted, calls come from the whole dose curve.

SMILES	Pf growth 96h	Pf growth 48h	NS1 function inh	SARS PLP yeast
CCN1C(=O)[C@H]2[C@@H](c3ccc(-c4ccccc4)c(OC)c3)N[C@@](CC(C)C)(C(=O)OC)[C@H]2C1=O	.	.	.	-
O=C(C[n+]1ccc2ccccc2c1)c1ccc(NC(=O)c2ccccc2)cc1	-	13µM	-	-
O=C(Nc1ccc(N2CCCCC2)c(Cl)c1)c1ccc(N2CCOCC2)c([N+](=O)[O-])c1	?	5.2µM	-	-
COc1ccccc1NC(=O)Nc1nc(CC(=O)N2CCN(c3ccccc3)CC2)cs1	?	12µM	.	-
COc1cc(C2C3CN(C)CC=C3C(C#N)=C(N)C2(C#N)C#N)ccc1OC(C)C (configuration not stated)	?	?	-	-
Cn1c(=O)c2c(nc(OCc3ccccc3)n2C)n(C)c1=O	-	.	-	-
Cc1ccc(C(=O)Nc2cccc(-c3ccc(N4CCOCC4)nn3)c2)cc1C	?	?	.	-
CC(C)CC1NC(=O)c2cc(Cl)ccc2-n2c1nc1cc(F)ccc1c2=O (configuration not stated)	.	.	.	-
COc1cccc(C(=O)N(Cc2cc3cc(C)ccc3[nH]c2=O)CC2CCCO2)c1 (configuration not stated)	.	9.3µM	-	-
CC(C)Cn1c(-c2ccc(C#N)cc2)nc2c1c(=O)[nH]c(=O)n2CC(C)C	10.4µM	.	-	-
CC[C@@H]1/C=C(\C)C[C@H](C)C[C@H](OC)[C@H]2O[C@@](O)(C(=O)C(=O)N3CCCC[C@H]3C(=O)O[C@H](/C(C)=C/[C@@H]3CC[C@H](Cl)[C@H](OC)C3)[C@H](C)[C@@H](O)CC1=O)[C@H](C)C[C@@H]2OC	-	-	.	.
COc1ccc(S(=O)(=O)N2CCOCC2)cc1C(=O)N(C)Cc1ccco1	.	.	.	-
COc1ccc(O)c(-c2cc(-c3ccccc3Cl)[nH]n2)c1	-	?	-	-
O=C(c1cc(-c2ccc(Br)cc2)n[nH]1)N1CCN(C(=O)c2ccccc2Br)CC1	-	9.28µM	-	-
COc1ccc(OCCNC(=O)C(c2ccccc2)c2ccccc2)cc1	-	10µM	-	-
CCN1C(=O)[C@H]2[C@@H](c3ccc(-c4ccc5c(c4)OCO5)c(OC)c3)N[C@@](Cc3ccccc3)(C(=O)OC)[C@H]2C1=O	?	1.17µM	.	-
CCCC(=O)NC(Nc1ccccc1F)C(Cl)(Cl)Cl (configuration not stated)	?	?	-	-
C=Cc1ccc(Cn2nc(-c3ccccc3)ccc2=O)cc1	-	-	-	-
O=C(Nc1nccs1)C1(c2ccc(Cl)cc2)CC1	?	?	-	-
O=C(CSc1nnc(CNC(=O)c2c(F)cccc2F)o1)NCc1ccccc1Cl	-	-	-	-
COc1cc(C#Cc2c(-c3cncn3C)n(C)c3ccc(-c4ccc5cc[nH]c5c4)cc23)cc(OC)c1	.	.	.	-
N.N.N.N.N.N.N.N.N.N.N.N.N.N.O.O.[Cl-].[Cl-].[Cl-].[Cl-].[Cl-].[Cl-].[Ru].[Ru].[Ru]	.	.	-	.
Cc1ccc(N(CC(=O)NCC2CCCO2)C(=O)CCC(=O)Nc2ccccn2)cc1 (configuration not stated)	0.586µM	-	.	-
COc1ccc(/C=C2/SC(=O)N(CCC(=O)Nc3ccc(C)cc3)C2=O)cc1OC	-	-	-	-
CS(=O)(=O)Nc1cccc(C(=O)OCCCOc2ccc(F)cc2)c1	-	-	-	-
SMILES	Pf growth 96h	Pf growth 48h	NS1 function inh	SARS PLP yeast
CC(C)C(=O)Nc1ccc(S(=O)(=O)N2CCC(c3nc4ccccc4[nH]3)CC2)cc1	?	?	.	-
CCOC(=O)c1[nH]c2c(c1-c1ccccc1)C(=O)CC(c1ccc(OCC)cc1)C2 (configuration not stated)	10µM	-	-	-
O=C(c1ccc(-n2cccn2)cc1)N1CCc2c([nH]c3ccccc23)C1c1ccccn1 (configuration not stated)	-	?	-	-
CC(C)CCN1CCN(Cc2coc3ccccc3c2=O)CC1CCO (configuration not stated)	4.1µM	-	-	-
C/C(=N\Nc1nc(C)cc(-c2ccccc2)n1)c1ccc(C)o1	1µM	13µM	-	-
Cn1nccc1C(=O)N1CCCC(C(=O)c2ccc(C(F)(F)F)cc2)C1 (configuration not stated)	15µM	-	-	-
Cc1noc(C)c1COC(=O)c1cccnc1SCC(=O)Nc1ccc2c(c1)OCO2	9.3µM	?	-	-
COc1cccc(-c2cc3nc(-c4ccccc4)cc(N4CCC5(CC4)OCCO5)n3n2)c1	-	13.1µM	-	-
CS(=O)(=O)N1CCN(c2ccccc2NC(=O)c2ccc(Cl)cc2)CC1	-	-	-	-
Cc1ccc(-c2noc(C3CCCN(C(=O)c4ccccc4)C3)n2)o1 (configuration not stated)	-[5.75 µM]	-	-	-
Cc1ccc(C)c(NC(=O)c2cc(=O)c3ccccc3o2)c1	13µM	-	-	-
CC(C)(C)C1C/C(=C/c2ccccn2)C(=O)/C(=C/c2ccccn2)C1 (configuration not stated)	-	2.1µM	.	-
COc1ccc(OC)c(Nc2c3ccccc3nc3ccccc23)c1	?	1.7µM	-	-
Cc1ccc(C(C)C)c(OCc2n[nH]c(=S)o2)c1	-	-	-	-
Cc1ccc2[nH]c3c(=O)n(CC(=O)NCCCN4CCN(c5ccc(F)cc5)CC4)ncc3c2c1	?	-	-	-
Nc1nc(NCCN2CCOCC2)nc(NCc2ccccc2)c1[N+](=O)[O-]	8.28µM	6.57µM	-	-
CC[C@H](Cc1c(I)cc(I)c(N)c1I)C(=O)O	-	-	.	.
C#CCOCCOCCOCCNc1nc(N2CCN(C(=O)CCCCCCCCCCNC(=O)Cn3cc(CCCCCN)nn3)CC2)nc(N2CCN(C(=O)CCCCCCCCCCNC(=O)[C@@H](CCSC)n3cc(CCO)nn3)CC2)n1	1µM	1.2µM	.	-
CC1Sc2ccc(S(=O)(=O)N3CCC(C(=O)Nc4ccc(Cl)cc4)CC3)cc2NC1=O (configuration not stated)	13.1µM	?	-	-
c1ccc(-c2cnnc(SCc3cn4cccnc4n3)n2)cc1	9.28µM	10.4µM	-	-
O=C(Cn1cnc(S(=O)(=O)N2CCCC2)c1)Nc1cccc(Br)c1	11.7µM	-	-	-
O=C1CC(NS(=O)(=O)c2ccc3ccccc3c2)CN1c1ccccc1 (configuration not stated)	-	-	.	-
C/C(=N\NC(=O)c1ccc(-c2ccccc2)cc1)c1ccco1	?	?	-	-
Cc1cccc(NC(=S)Nc2ccc(Oc3ccccc3)cc2)n1	9.3µM	-	?	-
Cc1c(N(C(=O)c2ccccn2)C2(C(=O)NC3CCCC3)CCCCC2)c(=O)n(-c2ccccc2)n1C	?	?	.	-
SMILES	Pf growth 96h	Pf growth 48h	NS1 function inh	SARS PLP yeast
COc1ccc(-c2csc3ncnc(N4CCN(S(=O)(=O)c5cccc(Br)c5)CC4)c23)cc1	?	?	.	-
CCOc1cc(C2CC(=O)NC3=C2C(=O)C(C(=O)OC)C(C)C3)cc(Cl)c1O (configuration not stated)	-	1.2µM	-	-
O=C(CN1CCC(NC(=O)Nc2ccccc2)CC1)Nc1ccc([N+](=O)[O-])cc1	-	?	-	-
O=C1[C@@H]2Cc3c([nH]c4ccccc34)C(c3cccc([N+](=O)[O-])c3)N2C(=O)CN1C1CCN(Cc2ccccc2)CC1 (some centres not stated)	15µM	9.3µM	-	-
COc1ccc(NC(=O)c2c(C)noc2-c2snnc2C)cc1	2.9µM	13µM	-	-
COc1ccc([C@]23Cc4cc(OC)c(OC)cc4C(O2)c2c(c4ccccc4oc2=O)O3)cc1	?	-[5.75 µM]	-	-[6.58 µM]
Cc1ccc(S[C@@H](CCN2CC[C@H](C)CCC2=O)c2ccccc2)cc1	9.28µM	?	-	-
Cc1ccc(C(=O)N2CCC(n3nccc3NC(=O)C3CCOC3)CC2)cc1 (configuration not stated)	?	-	-	-
C/C(=N\NC(=O)c1c[nH]c2ccccc12)c1ccco1	-	.	-	-
COc1ccc(C/C(C)=N/NC(=S)Nc2ccc(Cl)cc2)cc1	-	-	-	-
C#Cc1cccc(C(=O)N2CCCC(Nc3cccc(F)c3)C2)c1 (configuration not stated)	-	-	-	?
COc1ccc(/C=C2\C(=O)N(Cc3ccc(F)cc3)CC(=O)N2Cc2ccccc2)cc1	15µM	10µM	-	-

From PubChem
